Bioassay records deposited in PubChem BioAssay by National Center for Advancing Translational Sciences (NCATS).
The entries come from a sample that favours hits as a whole.
KDM4E inh: qHTS Assay for Inhibitors of Human Jumonji Domain Containing 2E (JMJD2E); Lysine-specific demethylase 4E (Homo sapiens), B2RXH2; JMJD2E catalytic domain, FDH-coupled NADH fluorescence (FDH is formaldehyde dehydrogenase); Potency, µM (highest dose often 57.1 µM), without a hit: at the highest dose activity change, negative = inhibition, hits mostly inhibitors; AID 2147, 2009; hit rate 1.6% among 230,000; active means well fitted inhibition curve with a large enough effect, not every such curve was filed as active; inconclusive means small, poorly fitted or top-dose-only effect, or another doubt; inactive means no such curve, though single readings can be large or run the other way;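 further: potency means the concentration at half of the fitted maximal effect; 0% = wells with enzyme and -100% = buffer wells without enzyme; nearly all actives have a fitted effect of over 50% in size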
Eya2 inh: qHTS Assay for Inhibitors of the Phosphatase Activity of Eya2. Protein phosphatase EYA2 (Homo sapiens), O00167. recombinant Eya2, OMFP fluorescence dephosphorylation (OMFP is methylfluorescein phosphate). Potency, µM (titrated, usually from 76.9 µM), inactives show at the top dose activity, negative = inhibition, actives largely listed as inhibitors. hit rate 0.006% among 330,000. AID 488837, 2010; further: potency means the concentration at half of the fitted maximal effect
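Eya2 protein (added as 0.2 uM solution) was preincubated with compound for 10 min at ambient temperature in 50 mM HEPES pH 7.5, 50 mM NaCl, 5 uM MgCl2, 0.05% BSA, 1 mM DTT. OMFP (added at 50 uM) then reacted 10 min; fluorescence read at 485/525 nm.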
Anesthetic bind: qHTS Assay for Identification of Novel General Anesthetics; Ferritin light chain (Equus caballus), P02791; apoferritin/1-aminoanthracene competitive binding, fluorescence; Potency, µM (highest dose often 77.5 µM), inactives show top-dose activity change, negative = displacement, usual class: inhibitors; hit rate 0.074% among 350,000; AID 485281, 2010; further: potency means the concentration at half of the fitted maximal effect; nearly all actives have a fitted effect of over 20% in size
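Concentration-response curves derived by four-parameter Hill fitting of normalized fluorescence, where compounds displaced 1-AMA from 10 uM horse apoferritin following a brief 10 min room-temperature incubation; propofol titration acted as positive control.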
GALK inh: qHTS Assay for Inhibitors of Human Galactokinase (GALK); P51570; Purified GALK, Kinase-Glo residual ATP luminescence; Potency, µM (highest dose often 57.5 µM), for inactives: at the highest dose activity change, negative = inhibition, most hits filed as inhibitors; hit rate 0.007% among 270,000; further: potency means the concentration at half of the fitted maximal effect
Target sequence (P51570 whole entry, looked up): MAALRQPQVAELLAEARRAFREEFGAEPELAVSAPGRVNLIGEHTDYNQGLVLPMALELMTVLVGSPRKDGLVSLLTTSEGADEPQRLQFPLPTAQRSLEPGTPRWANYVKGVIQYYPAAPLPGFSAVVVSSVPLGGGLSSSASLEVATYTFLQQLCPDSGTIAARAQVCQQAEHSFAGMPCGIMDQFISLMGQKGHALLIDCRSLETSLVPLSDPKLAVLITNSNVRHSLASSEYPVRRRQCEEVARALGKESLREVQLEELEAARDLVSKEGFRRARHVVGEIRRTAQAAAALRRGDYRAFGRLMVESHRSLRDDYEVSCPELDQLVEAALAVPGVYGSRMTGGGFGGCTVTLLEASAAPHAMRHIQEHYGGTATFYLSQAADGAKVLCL
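GALK at 5 nM final was combined with compound, 35 uM ATP and 100 uM galactose in HEPES pH8.0 with MgCl2 and DTT. The reaction ran one hour at room temperature before luminescent ATP detection.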
Six1-Eya2 inh: qHTS Assay for Inhibitors of the Six1/Eya2 Interaction; AlphaScreen GST-Six1/His-Eya2 binding, biochemical; hits give low values; hit rate 0.56% among 360,000; AID 651725, 2012; activity change, % (concentration not given with the values); in the data active means activity change below about -65%; inconclusive means mostly about -30% to -63%
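Six1/Eya2 binding was read as AlphaScreen signal after compounds were pinned into GST-Six1 plus His-tagged Eya2 (5X stock 250/500 nM) in pH 8.0 Tris/NaCl/TCEP buffer, beads added, then incubated 1 h, 37 C, dark.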
CtBP-E1A inh: qHTS Assay for Inhibitors of the CtBP/E1A Interaction | CtBP / adenovirus E1A interaction (AlphaScreen) | AlphaScreen GST-E1A/His-CtBP binding, 1536-well; hits give low values | activity change, % (concentration not given with the values) | AID 651724, 2012 | hit rate 0.49% among 340,000; in the data active means activity change below about -65%; inconclusive means mostly about -30% to -63%
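GST-E1A and His-tagged CtBP (125 nM each as 5X stock) were preincubated with pin-transferred compound for 2 h at 37 °C in the dark, then glutathione donor and nickel acceptor beads were added for 1 h before AlphaScreen reading.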
Active calls of the source: *; ? = inconclusive; . = not tested or not shown; ! = a repeat was not active; [ ] = dose if it differs, or a comment. Unless noted, the call rests on the fitted dose curve; in most records, active means well fitted curve in the direction sought with a large enough effect; inconclusive means small, poorly fitted or top-dose-only effect, or another doubt; inactive means no such curve, though single readings can be large; an effect the other way counts as inactive or inconclusive. Unless noted, on the % scale 0 is the no-effect control and ±100 the full control effect.

SMILES | KDM4E inh | Eya2 inh | Anesthetic bind | GALK inh | Six1-Eya2 inh | CtBP-E1A inh
COC(=O)C1=C[C@@H](C(=O)OC)[C@@H]2C3=C(C(=O)[C@@]2(C)NC(=O)c2ccccc2)[C@H](C)[C@@H]2C(=O)N(c4ccccc4)C(=O)[C@@H]2[C@@H]3C1 | . | . | -3% | . | . | .
CC(C)C(=O)NC(c1cccc([N+](=O)[O-])c1)c1ccc2cccnc2c1O (stereo not given) | . | -10% | -15% | 3% | -94* | -2
O=C1C2=CC[C@@H]3C(=O)N(c4ccc(F)cc4F)C(=O)[C@H]3[C@H]2[C@H](O)[C@H]2O[C@H]12 | . | . | 8%[15.3 µM] | . | . | .
O=C(CN1C(=O)C2CCCN2c2ncc(Cl)cc21)NCc1ccc2c(c1)OCO2 (stereo not given) | 14µM* | -3% | -10% | 4% | -3 | 4
Cc1cc(C)cc(-n2c(SCC(N)=O)nc3c(oc4ccccc43)c2=O)c1 | . | . | -11% | . | . | .
COc1cc(-c2nnc(-c3cc(OC)c(OC)c(OC)c3)o2)cc(OC)c1OC | ? | -26% | -1% | -3% | -5 | -1
O=[N+]([O-])c1ccc2c(c1)N([O-])C1(CCCCC1)[N+]2=O | 11µM* | 2% | -6% | 7% | -12 | -5
CC1=C(/C=C/C(C)=C/C=C/C(C)=C/C(=O)Nc2ccc(O)cc2)C(C)(C)CCC1 | 20µM*! | -19% | ? | . | -16 | 6
Clc1ccc(-n2cnnn2)cc1 | -5% | 14% | -6% | 0% | 3 | -19
COc1cc2[nH]c(=S)nc(NCc3ccc(Cl)cc3)c2cc1OC | . | 6% | -9% | -3% | ? | ?
Cc1ccc(Cn2cc(CCC(=O)O)c3ccccc32)cc1 | . | -2% | -2% | -1% | 3 | -65*
CC(C)(C)n1nnnc1C(c1ccccc1)N1CCN(c2ncccc2C(F)(F)F)CC1 (stereo not given) | . | . | . | . | -7 | 0
CC(=O)Nc1ccccc1O | -10% | 4% | -2% | 0% | 0 | 5
CC(C)C(=O)NC(c1ccco1)c1ccc2cccnc2c1O (stereo not given) | ? | 2% | -13% | -3% | -93* | -91*
C/C(=N\NC(=O)c1cc(-c2cccs2)nc2ccccc12)c1ccccn1 | ? | 18% | -4% | -2% | -82* | -86*
S=c1[nH]nc(Nc2cccc3ccccc23)s1 | 25µM* | 4% | -16% | 4% | -12 | 3
CCOC(=O)C1=C(c2ccccc2)N=c2s/c(=C\c3ccco3)c(=O)n2C1c1cccs1 (stereo not given) | 13µM* | -22% | ? | -4% | -19 | 8
Oc1c(CN2CCCCC2)cc(COCc2ccccc2)c2cccnc12 | -3% | -13% | ? | 0% | -85* | -3
CC(C)CC(=O)NC(c1cccs1)c1ccc2cccnc2c1O (stereo not given) | 1% | -2% | -7% | 8% | -81* | -88*
Cc1cccc(OCc2nc(-c3ccccn3)n[nH]2)c1 | -25% | . | -22% | 6% | -94* | -89*
COc1ccc(/C=N/NC(=O)c2[nH]c3ccc(Cl)cc3c2-c2ccccc2)c(C(=O)O)c1OC | . | 15% | 4% | -5% | -72* | ?
Cc1ccc(S(=O)(=O)N2CCOCC2)cc1C(=O)Nc1nc(-c2ccccn2)cs1 | . | 2% | . | . | -85* | 3
CC1CCN(S(=O)(=O)c2ccc3c(c2)CCN3C(=O)Nc2ccc(Br)cc2F)CC1 | . | . | -2% | . | . | .
O=C(N/N=C/C(Cl)=C/c1ccc([N+](=O)[O-])cc1)C(=O)Nc1ccccc1C(=O)O | -26% | -2% | 6% | -3% | -25 | -92*
